# Bioassay records as filed in PubChem.
# Only some compounds are listed: those with a hit (about 11% of all), similar ones and a draw of the others.
# hNpr1 antagonist: human Npr1 receptor antagonism; P16066; HEK293 hNpr1 GloSensor cGMP, ANP-stimulated luminescence; Potency, µM (doses to about 46.3 µM), inactives show at the highest dose activity change, negative = inhibition, most hits filed as inhibitors; hit rate 1.6% among 76,000; AID 1347048; calls by dose curve; further: on the % scale 0 is the no-effect control and ±100 the full control effect; nearly all actives have a fitted effect of over 60% in size
#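 HEK293 cells stably expressing human Npr1 and cGMP GloSensor pGS-40F, loaded 2 h with 2% GloSensor reagent, given compound 30 min at room temperature. Luminescence read before and 20 min after 0.1 nM hNppA.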
# NIH3T3 tox: kills NIH 3T3 cells; NIH 3T3 viability, CellTiter-Glo ATP luminescence, 48-72 h; Potency, µM (series often up to 96.7 µM), for the others: at the highest dose activity change, negative = cytotoxicity, most hits filed as inhibitors; hit rate 4.3% among 94,000; AID 1345082; further: on the % scale 0 is the no-effect control and ±100 the full control effect; nearly all actives have a fitted effect of over 55% in size
#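 Cytotoxicity is measured as loss of cellular ATP: NIH 3T3 cells (400/well) are exposed to compound for 48 or 72 hr at 37 °C, then CellTiter-Glo luminescence is imaged after 10 min at room temperature.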
# HEK293 tox: cytotoxic compounds in HEK 293 cells; HEK 293 viability, ATP luminescence (CellTiter-Glo), 48-72 h; Potency, µM (series often up to 115 µM), for inactives: top-dose activity change, negative = cytotoxicity, usual class: inhibitors; hit rate 6.6% among 94,000; AID 1345083; further: on the % scale 0 is the no-effect control and ±100 the full control effect; nearly all actives have a fitted effect of over 60% in size
#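 HEK 293 cells at 250 cells/well were exposed to compounds by pintool transfer for 48 or 72 hr at 37 degree Celsius, 5% CO2. Viability was read as ATP-coupled luminescence with CellTiter-Glo after 10 min at room temperature.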
# FLuc inh-1: Photinus pyralis luciferase inhibition | P08659 | AID 1347043 | Potency, µM (top dose mostly 115 µM), usual class: inhibitors | purified P. pyralis luciferase, luminescence, biochemical | hit rate 2.5% among 76,000; further: on the % scale 0 is the no-effect control and ±100 the full control effect; nearly all actives have a fitted effect of over 65% in size
# Target sequence (P08659 whole entry, looked up): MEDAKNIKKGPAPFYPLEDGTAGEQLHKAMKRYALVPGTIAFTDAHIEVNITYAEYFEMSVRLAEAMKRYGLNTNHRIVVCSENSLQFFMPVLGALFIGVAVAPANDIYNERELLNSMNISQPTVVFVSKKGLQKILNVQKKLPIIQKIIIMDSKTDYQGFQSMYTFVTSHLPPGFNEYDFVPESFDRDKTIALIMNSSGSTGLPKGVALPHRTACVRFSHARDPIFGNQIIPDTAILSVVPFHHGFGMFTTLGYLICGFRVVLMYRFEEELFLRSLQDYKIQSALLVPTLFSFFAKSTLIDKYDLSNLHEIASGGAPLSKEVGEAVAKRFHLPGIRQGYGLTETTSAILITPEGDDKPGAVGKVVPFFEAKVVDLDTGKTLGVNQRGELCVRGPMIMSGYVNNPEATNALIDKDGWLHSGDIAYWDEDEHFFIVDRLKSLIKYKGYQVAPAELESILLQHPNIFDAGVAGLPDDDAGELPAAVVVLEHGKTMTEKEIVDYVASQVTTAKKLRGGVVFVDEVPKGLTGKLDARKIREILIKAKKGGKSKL
#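 Purified P. pyralis luciferase (10nM final) in 50mM Tris acetate pH 7.5, 10mM Mg acetate, 0.01% Tween-20, 0.05% BSA with 10uM D-luciferin and 10uM ATP. Compounds titrated qHTS. Luminescence imaged on CCD.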
# FLuc SDR -ATP: firefly luciferase binding stabilization, ATP absent. shares compounds with FLuc inh-1. Purified FLuc-C-HiBiT, Nano-Glo HiBiT luminescence, no ATP. Potency, µM (highest dose often 32.7 µM), without a hit: at the highest dose activation (signal gain), hits mostly activators. hit rate 7.8% among 1,300; further: nearly all actives have a fitted effect of over 55% in size
# FLuc SDR ATP: firefly luciferase binding stabilization, ATP added. shares compounds with FLuc inh-1. purified FLuc-C-HiBiT + ATP, HiBiT complementation luminescence. Potency, µM (titrated, usually from 32.7 µM), for inactives: top-dose activation (gain of signal), hits mostly activators. hit rate 8.7% among 1,300. AID 1963319;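 further: signal reports ligand binding via conformational change of the enzyme rather than luciferase catalysis; % of control where 0% means no effect; nearly all actives have a fitted effect of over 55% in size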
# FLuc inh-2: inhibitors of firefly luciferase enzymatic activity. AID 1963320. hit rate 42% among 1,300. Potency, µM (highest dose often 32.7 µM), without a hit: at the top dose activity change, negative = inhibition, hits mostly inhibitors. purified FLuc-C-HiBiT enzyme, luciferin luminescence. shares compounds with FLuc inh-1; further: on the % scale 0 is the no-effect control and ±100 the full control effect; nearly all actives have a fitted effect of over 70% in size
# The depositor's hits bear a star; i = inactive; ? = inconclusive; . = no result given; [ ] = remark or other dose. Unless noted, the call rests on the fitted dose curve; in most records, active means well fitted curve in the direction sought with a large enough effect; inconclusive means small, poorly fitted or top-dose-only effect, or another doubt; inactive means no such curve, though single readings can be large; an effect the other way counts as inactive or inconclusive. Potency means the concentration at half of the fitted maximal effect.
SMILES,hNpr1 antagonist,NIH3T3 tox,HEK293 tox,FLuc inh-1,FLuc SDR -ATP,FLuc SDR ATP,FLuc inh-2
CSc1ccc(CNC(=O)C2CCN(C(=O)c3ncn4c3COC(c3ccccc3)C4)CC2)cc1 (stereo not drawn),-19%,i,9%,13µM*,16%,?,?
CCC1(N2CCN(C(=O)c3cc(F)ccc3Cl)CC2)CCN(C(=O)NC)C1 (stereo not drawn),-9%,-7%,-1%,?,.,.,.
CC(=O)NCCNC(=O)c1ccc2c(=O)n(CCc3ccccc3)c(=O)[nH]c2c1,.,.,.,.,10%,14%,?
CC(=O)N1CCC(N2CC[C@H](c3nc4ccccc4s3)C2)CC1,2%[70.6 µM],i,-11%[172 µM],?,.,.,.
Cc1c(-c2ccc(F)cc2)[nH]c2ccc(CNC(=O)CN3CCOC3=O)cc12,-22%,?,?,13µM*,14%,10%,?
CCc1ccc(CN2CCCC(c3nnc(CN4CCCC4)n3C)C2)cc1 (stereo not drawn),2%,-1%,-19%,i,.,.,.
Cc1ccc(-c2noc([C@@H]3Cc4nc[nH]c4CN3C(=O)Nc3cccc(F)c3)n2)cc1,?,?,79µM*,10µM*,16%[49.3 µM],14%[49.3 µM],?
O=C(c1ccc(=O)[nH]c1)N1CCCC(CCc2cccc(C(F)(F)F)c2)C1 (stereo not drawn),-6%,?,?,i,.,.,.
O=C(O)C1CN(Cc2ccc(-c3nc4cc(Cc5ccccc5F)ccc4s3)c(F)c2)C1,.,.,.,.,15%[5.62 µM],9%[5.62 µM],4%[5.62 µM]
N#Cc1c(-n2ncnc2-c2cccc(Br)c2)sc2c1CCCCC2,.,.,.,.,31%,?,3.1µM*
O=C(NCCCc1nc2ccccc2[nH]1)C1CCCN(C2CCCC2)C1 (stereo not drawn),-2%,-18%,-10%,i,.,.,.
CCc1cccc(NC(=O)c2cc(-c3ccc[nH]3)n[nH]2)c1,2%,-14%,-5%,8.9µM*,12%,8%,?
O=C(Nc1ccccc1)c1nc2c(o1)CCN(CC1CC1)CC2,-26%[70.6 µM],-17%[138 µM],?,2.2µM*,19%[49.3 µM],20%[49.3 µM],?
COc1cccc(C(=O)Nc2ccc(O)c(-c3nc4ccccc4s3)c2)c1,.,.,.,.,13%,8%,-8%
Cn1ncc2c(C(=O)NCc3cccc(Cl)c3)cc(-c3ccc(Cl)cc3Cl)nc21,.,-22%,-7%,.,.,.,.
Cc1ccc(-c2cc(CN3CC(=O)N4CCC[C@H]4C3=O)on2)cc1,0%,-17%,-11%,i,.,.,.
O=c1cc(N2CCOCC2)oc2c(-c3cncnc3)nccc12,3%[70.6 µM],?,-1%[172 µM],i,.,.,.
Cc1nc(-c2cccc(Cl)c2)n(Cc2nc(-c3ccccc3)oc2C)c(=O)c1CCO,-1%,-6%,i,i,.,.,.
COCCNc1oc(-c2ccc(OC)cc2)nc1C#N,.,.,.,.,22%,15%,?
Cc1ccc(C(=O)COC(=O)c2cc(-c3cccs3)nc3ccccc23)cc1,.,.,.,.,12%,11%,?
O=C(NCC(F)(F)F)C1CCCN1c1nc2ncccc2o1 (stereo not drawn),-1%[70.6 µM],i,i,i,11%[49.3 µM],7%[49.3 µM],6%[49.3 µM]
COc1ccc(NC(=O)CCc2cc3cc(C)ccc3[nH]c2=O)c(OC)c1,-1%,-1%,0%,i,.,.,.
CCC1Oc2ccc(NC(=O)COc3ccccc3)cc2CN(Cc2ccc(OC)cc2)C1=O (stereo not drawn),-7%,?,?,i,.,.,.
CC1(C)[C@H](Cc2cc(CN3CCOCC3)on2)C[C@@H]1N(Cc1ccco1)Cc1ccco1,-28%,?,?,i,.,.,.
O=C(NC1CCCC1)N1CCC(OC2CCN(Cc3ccccc3)CC2)CC1,-1%,i,9%,i,.,.,.
SMILES,hNpr1 antagonist,NIH3T3 tox,HEK293 tox,FLuc inh-1,FLuc SDR -ATP,FLuc SDR ATP,FLuc inh-2
Cc1ccc(Cl)cc1-n1ncc2c(N3CCC(C)CC3)ncnc21,.,.,.,.,13%,8%,-8%
Cc1ccc(NCc2nc3ccccc3n2CCOc2ccccc2)cc1,.,.,.,.,22%,15%,?
O=C(NC1CCCCCC1)C1CCN(C(=O)c2ncn3c2COC(c2ccccc2)C3)CC1 (stereo not drawn),-2%,i,11%,13µM*,13%,?,7.9µM*
COCC(=O)N1CCN(c2nccc(Nc3ccccc3OC)n2)CC1,.,-26%,i,.,.,.,.
COc1ccc(-c2cc(N3CCCC(NC(=O)c4ccccc4Br)C3)n[nH]2)cc1 (stereo not drawn),-19%,?,?,?,.,.,.
COc1ccc(CCNc2nc3ccccc3c3nc(-c4cccc(C)c4)nn23)cc1OC,.,.,.,.,15%,12%,?
CC(C)C[C@@H]1N[C@H](C(=O)N2CCOCC2)Cc2cn(Cc3cccnc3)c3cccc1c23,-12%[70.6 µM],-15%[138 µM],-26%[172 µM],i,.,.,.
O=C(Nc1ccc(Cl)cc1)C1CCN(C(=O)c2ncn3c2COC(c2ccccc2)C3)CC1 (stereo not drawn),?,i,6%,1.8µM*,14%,1.1µM*,1.8µM*
CN1CCN(c2ccc(-c3cc4c(ccn4C)c(C(=O)NCCN4CCNC4=O)n3)cc2)CC1,6%,?,?,4.5µM*,25%,16%,?
CNC(=O)Nc1ccc(C)n(CC(=O)NCc2ccccc2F)c1=O,6%,-8%,-8%,i,.,.,.
O=C(Nc1cccc(-c2ccc(N3CCOCC3)nn2)c1)Nc1cccc(C(F)(F)F)c1,11µM*,?,28µM*,1.8µM*,?,18%,5µM*
COc1ccc2nc(-c3ccc(N4CCN(C(=O)OC(C)(C)C)CC4)cc3)sc2c1,.,.,.,.,16%,9%,?
OCC1CCN(c2ncnc3c2cnn3-c2ccccc2)CC1,.,.,.,.,21%,17%,?
NC(=O)CC1CCN(c2ncnc3c2cnn3-c2ccccc2)CC1,.,.,.,.,10%,11%,-18%
COc1ccccc1-c1nnc2n1C(C(=O)N1CCN(c3ncccn3)CC1)CC2 (stereo not drawn),.,i,4%,.,.,.,.
c1ccc(CCCNc2nccc(-c3ccccn3)n2)nc1,2%,-30%,?,10µM*,14%,15%,1%
CNc1ccc(-c2nc3ccccc3s2)cc1,.,.,.,.,1.8µM*,1.1µM*,0.078µM*
O=C(NCCc1ccccc1Cl)c1ccc2c(c1)nc1n2CCCCC1,.,.,.,.,3.9µM*,?,1.1µM*
CSc1ccc(CNC(=O)c2cc3c(=O)[nH]c(C)cn3n2)cc1,9%,-25%,-9%,13µM*,.,.,.
CCc1nc(-c2c3n(c(=O)n(Cc4cccc(Cl)c4)c2=O)CCCC3)no1,-12%,?,-12%,i,.,.,.
CN(Cc1cccnc1)C(=O)[C@H]1C[C@@H](C(=O)O)N(C)[C@H]1c1cccc(F)c1F,13%,i,i,i,.,.,.
O=S(=O)(Cc1ccccc1F)N1CCCC(Cn2c(C3CC3)nc3cccnc32)C1 (stereo not drawn),-4%,-20%,?,i,.,.,.
O=C(Nc1ccccc1)C1(CCO)CCN(Cc2ccccc2)C1 (stereo not drawn),-8%,-21%,?,i,.,.,.
Cn1cccc1CN1CCC(N2CC(OCC3CC3)C23CCCCC3)CC1 (stereo not drawn),2%,?,?,i,.,.,.
CC1(C(=O)N2CCC(N3CCCC(C(=O)NCc4ccccc4)C3)CC2)CC1 (stereo not drawn),2%,-20%,1%,i,.,.,.
COc1cccc(CN2C(=O)CCCCC2C(=O)NC2CCCCCC2)c1 (stereo not drawn),-5%,-11%,-16%,i,.,.,.
